Measured values published in the supplement of paper PMC12669797.
Where “and” joins values, the source holds several entries; their conditions need not be identical. Equal entries are not always repeated.

Assays:
ES2 = assay: cell viability relative to DMSO control (MTS) (fraction of DMSO control); higher = more viable cells / less growth inhibition; details: 10 µM; 48 h
How it was run: (§1)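 Viability values are fractions of the vehicle-treated control. They come from an MTS assay run per the manufacturer's instructions on TOV-21G and ES2 clear cell carcinoma cells, seeded at 5000 cells per well in 96-well plates. Each compound of a 367-member […] library was added at 10 µM final after 24 h of growth, and the readout was taken after a further 48 h.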

TOV-21G = assay: as above; details: 10 µM; 48 h
How it was run: as §1

Cc1cc(C=C2C(=O)C=CC2=O)cc(C)c1O
cell viability (ES2): 0.801
cell viability (TOV-21G): 1.21

O=c1c(-c2ccc(O)cc2)coc2cc(O)cc(O)c12 [Genistein]
cell viability (ES2): 1.31
cell viability (TOV-21G): 0.988

O=C(NCc1ccccc1)c1csc(Nc2ccncn2)n1 [Thiazovivin]
cell viability (ES2): 0.941
cell viability (TOV-21G): 1.04

C[C@]1(O)C[C@@H](c2nc(-c3ccc4ccc(-c5ccccc5)nc4c3)c3c(N)nccn32)C1
cell viability (ES2): 0.62
cell viability (TOV-21G): 0.875

CO[C@@]12[C@H](COC(N)=O)C3=C(C(=O)C(C)=C(N)C3=O)N1C[C@@H]1N[C@@H]12 [Mitomycin C]
cell viability (ES2): 0.35
cell viability (TOV-21G): 0.213

O=c1cc(N2CCOCC2)oc2c(-c3ccccc3)cccc12
cell viability (ES2): 0.666 and 0.627
cell viability (TOV-21G): 0.52 and 0.519

COc1ccc(COc2ccc(Cc3cnc(N)nc3N)cc2OC)cc1 [cFMS Receptor Tyrosine Kinase Inhibitor]
cell viability (ES2): 0.942
cell viability (TOV-21G): 1.01

CCN(CC)CC(=O)Nc1c(C)cccc1C [Lidocaine]
cell viability (ES2): 1.1
cell viability (TOV-21G): 1.4

CC(C)[C@H](CO)Nc1nc(Nc2cccc(Cl)c2)c2ncn(C(C)C)c2n1 [purvalanol A]
cell viability (ES2): 0.657
cell viability (TOV-21G): 0.607

Cc1ccc(Nc2nccc(N(C)c3ccc4c(C)n(C)nc4c3)n2)cc1S(N)(=O)=O [pazopanib]
cell viability (ES2): 0.96
cell viability (TOV-21G): 0.864

CN(C)CC[C@H](CSc1ccccc1)Nc1ccc(S(=O)(=O)NC(=O)c2ccc(N3CCN(Cc4ccccc4-c4ccc(Cl)cc4)CC3)cc2)cc1[N+](=O)[O-]
cell viability (ES2): 0.713
cell viability (TOV-21G): 0.358

CC(Cc1ccc(O)c(O)c1)C(C)Cc1ccc(O)c(O)c1 (stereo not given) [Nordihydroguaiaretic acid (NDGA)]
cell viability (ES2): 1
cell viability (TOV-21G): 0.865

Nc1ncnc2nc(-c3ccc(N4CCOCC4)nc3)cc(-c3cccc(Br)c3)c12
cell viability (ES2): 0.795
cell viability (TOV-21G): 0.484

COC(=O)C[C@H](NC(=O)[C@H](C)NC(=O)[C@@H](NC(=O)OCc1ccccc1)C(C)C)C(=O)CF
cell viability (ES2): 1.42
cell viability (TOV-21G): 1.16

CC(C)CC(=O)N[C@H](C(=O)N[C@H](C(=O)N[C@@H](CC(C)C)[C@@H](O)CC(=O)N[C@@H](C)C(=O)N[C@@H](CC(C)C)[C@@H](O)CC(=O)O)C(C)C)C(C)C [Pepstatin A]
cell viability (ES2): 0.807
cell viability (TOV-21G): 1.18

CCCCOc1cc(CC2CNC(=O)N2)ccc1OC (stereo not given)
cell viability (ES2): 0.901
cell viability (TOV-21G): 0.999

O=c1c2ccccc2[nH]c(=S)n1CCN1CCC(=C(c2ccc(F)cc2)c2ccc(F)cc2)CC1 [Diacylglycerol kinase inhibitor II]
cell viability (ES2): 1.09
cell viability (TOV-21G): 1.13

CC#C[C@]1(O)CC[C@H]2[C@@H]3CCC4=CC(=O)CCC4=C3[C@@H](c3ccc(N(C)C)cc3)C[C@@]21C [Mifepristone]
cell viability (ES2): 1.04
cell viability (TOV-21G): 0.846

CCCCCCCCCCC1=C(C)C(=O)C(OC)=C(OC)C1=O [Decylubiquinone]
cell viability (ES2): 1.02
cell viability (TOV-21G): 0.981

CC(=O)O[C@H]1C(=O)[C@@]2(C)[C@H]([C@H](OC(=O)c3ccccc3)[C@]3(O)C[C@H](OC(=O)[C@H](O)[C@@H](NC(=O)c4ccccc4)c4ccccc4)C(C)=C1C3(C)C)[C@]1(OC(C)=O)CO[C@@H]1C[C@@H]2O [Paclitaxel]
cell viability (ES2): 0.467
cell viability (TOV-21G): 1.25

O=C(NCCCCCCNC(=O)ON=C1CCCCC1)ON=C1CCCCC1
cell viability (ES2): 1.3
cell viability (TOV-21G): 0.996

COCC[n+]1c2c(n(Cc3cnccn3)c1C)C(=O)c1ccccc1C2=O
cell viability (ES2): 0.242
cell viability (TOV-21G): 0.291

CC(=O)N[C@@H](CSC(=O)[C@]1([C@@H](O)C(C)C)NC(=O)[C@H](C)[C@@H]1O)C(=O)O [Lactacystin]
cell viability (ES2): 0.637
cell viability (TOV-21G): 0.482

Clc1ccccc1CNCC1CCC(CNCc2ccccc2Cl)CC1 (stereo not given)
cell viability (ES2): 0.789
cell viability (TOV-21G): 1.03

COc1cccc(-c2cc(=O)c3ccccc3o2)c1N
cell viability (ES2): 0.798 and 0.451
cell viability (TOV-21G): 0.852 and 0.84

CC1=C(/C=C/C(C)=C/C=C/C(C)=C/C(=O)O)C(C)(C)CCC1 [tretinoin]
cell viability (ES2): 1.01
cell viability (TOV-21G): 1.51

C#Cc1cccc(Nc2ncnc3cc(OCCOC)c(OCCOC)cc23)c1 [erlotinib]
cell viability (ES2): 0.7
cell viability (TOV-21G): 0.487

Cc1nc2sccn2c(=O)c1CCN1CCC(=C(c2ccccc2)c2ccc(F)cc2)CC1
cell viability (ES2): 0.963
cell viability (TOV-21G): 1.04

NC(=O)NO [Hydroxyurea]
cell viability (ES2): 1.21
cell viability (TOV-21G): 0.811

CS(=O)(=O)CCNCc1ccc(-c2ccc3ncnc(Nc4ccc(OCc5cccc(F)c5)c(Cl)c4)c3c2)o1 [lapatinib]
cell viability (ES2): 0.482
cell viability (TOV-21G): 4.68
